From PubChem BioAssay (EPA / NIEHS)
Several values for one entry are separate records, joined by “and”; a condition that tells them apart may be missing. Identical values can stand only once. Inconclusive results are not listed. Activity calls are given as the source filed them. The calls were made as follows, unless noted: active = hit-call score of the fitted dose curve at least 0.9, where 1 is the maximum; inactive = score below 0.9.

What was measured:
[1] = read-out: Pyruvate Dehydrogenase Kinase 4 (PDK4), PDK4 (gene 5166); assay: LTEA_HepaRG_PDK4: Life Technologies and Expression Analysis (LTEA) Assay for Pyruvate Dehydrogenase Kinase 4 (PDK4) using HepaRG (AID 2283525); details: mRNA level, 48 h; actives raise or lower the signal
How it was run: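 Readout is qRT-PCR of PDK4 transcript, normalized to three housekeeping genes, with bidirectional fitting against 0.5% DMSO vehicle. Differentiated HepaRG cells were treated 48 h in serum-free induction medium, duplicate wells, eight-point half-log series topping at 100 uM.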

[2] = read-out: NAD(P)H dehydrogenase [quinone] 1 (NQO1), NQO1 (gene 1728); assay: LTEA_HepaRG_NQO1: Life Technologies and Expression Analysis (LTEA) Assay for NAD(P)H dehydrogenase [quinone] 1 (NQO1) using HepaRG (AID 2283526); details: mRNA level, 48 h; actives raise or lower the signal
How it was run: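 Transcript induction or suppression is quantified by qRT-PCR in human HepaRG liver cells dosed for 48 hours. Eight half-log concentrations topping at 100 uM are used, with 0.5% DMSO as vehicle and baseline.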

[3] = read-out: Nuclear factor erythroid 2-related factor 2 (Homo sapiens) (UniProt Q16236); assay: LTEA_HepaRG_NFE2L2: Life Technologies and Expression Analysis (LTEA) Assay for Nuclear factor erythroid 2-related factor 2 (NFE2L2) Transcription Factor using HepaRG (AID 2283527); details: mRNA level, 48 h; actives raise or lower the signal;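 also: TaqMan qRT-PCR transcript level normalised to ACTB GAPDH and POLR2A housekeeping genes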
How it was run: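 NFE2L2 transcript level was read by qRT-PCR (housekeeping ACTB/GAPDH/POLR2A normalisation) after 48 h chemical treatment of HepaRG in serum-free induction medium. Duplicate 8-point half-log curves, top 100 uM, 0.5% DMSO vehicle; up- or down-regulation fitted against vehicle.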

[4] = read-out: succinate dehydrogenase complex iron sulfur subunit B (SDHB), SDHB (gene 6390); assay: LTEA_HepaRG_SDHB: Life Technologies and Expression Analysis (LTEA) Assay for succinate dehydrogenase complex iron sulfur subunit B (SDHB) using HepaRG (AID 2283528); details: mRNA level, 48 h; actives raise or lower the signal
How it was run: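 HepaRG, 48 h exposure, 8-pt half-log series from 100 uM in 0.5% DMSO, duplicates. Readout: SDHB mRNA by Fluidigm qRT-PCR vs housekeeping genes; bidirectional fit relative to DMSO.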

[5] = read-out: Signal transducer and activator of transcription 3 (Homo sapiens) (UniProt P40763); assay: LTEA_HepaRG_STAT3: Life Technologies and Expression Analysis (LTEA) Assay for Signal transducer and activator of transcription (STAT3) using HepaRG (AID 2283529); details: mRNA level, 48 h; actives raise or lower the signal
How it was run: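 STAT3 transcript quantified by qRT-PCR against three housekeeping genes (ACTB, GAPDH, POLR2A), fitted both directions relative to DMSO. HepaRG cultures exposed 48 h to eight half-log concentrations, top 100 uM, 0.5% DMSO, serum-free induction medium.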

[6] = read-out: solute carrier (SLCO1B1), SLCO1B1 (gene 10599); assay: LTEA_HepaRG_SLCO1B1: Life Technologies and Expression Analysis (LTEA) Assay for solute carrier (SLCO1B1) using HepaRG (AID 2283530); details: mRNA level, 48 h; actives raise or lower the signal
How it was run: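 SLCO1B1 transcript levels were quantified by TaqMan qRT-PCR using three housekeeping genes for normalization. This followed 48 h chemical exposure (100 uM top, half-log, 8 points, 0.5% DMSO) of HepaRG liver cells, with gain or loss fitted relative to DMSO.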

[7] = read-out: sulfotransferase 2A1 (SULT2A1), SULT2A1 (gene 6822); assay: LTEA_HepaRG_SULT2A1: Life Technologies and Expression Analysis (LTEA) Assay for sulfotransferase 2A1 (SULT2A1) using HepaRG (AID 2283531); details: mRNA level, 48 h; actives raise or lower the signal
How it was run: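 Expression change of SULT2A1, by qRT-PCR with three housekeeping-gene normalization, was scored bidirectionally versus DMSO. Cells: differentiated HepaRG, dosed in duplicate for 48 h across 8 points, highest 100 µM, half-log dilution, 0.5% DMSO.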

[8] = read-out: Transforming Growth Factor (TGFA), TGFA (gene 7039); assay: LTEA_HepaRG_TGFA: Life Technologies and Expression Analysis (LTEA) Assay for Transforming Growth Factor (TGFA) using HepaRG (AID 2283532); details: mRNA level, 48 h; actives raise or lower the signal
How it was run: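 TGFA transcript quantified by qRT-PCR (Fluidigm arrays) against three housekeeping genes, after 48 hours chemical treatment of HepaRG cells. Top concentration 100 uM with half-log dilutions, 8 points, duplicates, 0.5% DMSO.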

[9] = read-out: Transforming Growth Factor (TGFB1), TGFB1 (gene 7040); assay: LTEA_HepaRG_TGFB1: Life Technologies and Expression Analysis (LTEA) Assay for Transforming Growth Factor (TGFB1) Transporter using HepaRG (AID 2283533); details: mRNA level, 48 h; actives raise or lower the signal
How it was run: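 TGFB1 transcript measured by qRT-PCR with normalisation to three housekeeping genes (ACTB, GAPDH, POLR2A); human HepaRG line treated in duplicate for 48 hr with an 8-point series topping at 100 uM, 0.5% DMSO vehicle, bidirectionally fitted.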

TIMP1, TIMP1 (gene 7076) = assay: LTEA_HepaRG_TIMP1: Life Technologies and Expression Analysis (LTEA) Assay for TIMP1 using HepaRG (AID 2283534); details: mRNA level, 48 h; actives raise or lower the signal
How it was run: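 Bidirectional change in TIMP1 transcript versus 0.5% DMSO, measured by TaqMan qRT-PCR with three housekeeping genes for normalization. HepaRG human liver cells dosed 48 h in duplicate, top concentration 100 uM with half-log dilutions.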

[10] = read-out: Tumor necrosis factor receptor 1 (TNFRSF1A), TNFRSF1A (gene 7132); assay: LTEA_HepaRG_TNFRSF1A: Life Technologies and Expression Analysis (LTEA) Assay for Tumor necrosis factor receptor 1 (TNFRSF1A) using HepaRG (AID 2283535); details: mRNA level, 48 h; actives raise or lower the signal
How it was run: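 mRNA measured by qRT-PCR (TaqMan, Fluidigm arrays) against ACTB/GAPDH/POLR2A housekeepers after 48 h chemical exposure of HepaRG cells. Top concentration 100 uM, half-log 8-point series, duplicates; vehicle 0.5% DMSO, both fit directions.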

[11] = read-out: Thyroid Hormone Responsive (THRSP), THRSP (gene 7069); assay: LTEA_HepaRG_THRSP: Life Technologies and Expression Analysis (LTEA) Assay for Thyroid Hormone Responsive (THRSP) using HepaRG (AID 2283536); details: mRNA level, 48 h; actives raise or lower the signal
How it was run: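 THRSP transcript quantified by Fluidigm qRT-PCR against three housekeeping genes after 48 h chemical exposure of HepaRG cells in serum-free induction medium; eight-point half-log series, top 100 uM, 0.5% DMSO vehicle, duplicate wells.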

[12] = read-out: Cellular tumor antigen p53 (Homo sapiens) (UniProt P04637); assay: LTEA_HepaRG_TP53: Life Technologies and Expression Analysis (LTEA) Assay for Tumor Protein P53 (TP53) using HepaRG (AID 2283537); details: mRNA level, 48 h; actives raise or lower the signal
How it was run: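 HepaRG, 48 h exposure, top 100 uM, half-log 8-point, 0.5% DMSO vehicle, duplicates. Read: TP53 mRNA by TaqMan qRT-PCR, normalised to ACTB/GAPDH/POLR2A; bidirectional fit vs DMSO.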

[13] = read-out: UDP glucuronosyltransferase (UGT1A1), UGT1A1 (gene 54658); assay: LTEA_HepaRG_UGT1A1: Life Technologies and Expression Analysis (LTEA) Assay for UDP glucuronosyltransferase (UGT1A1) using HepaRG (AID 2283538); details: mRNA level, 48 h; actives raise or lower the signal
How it was run: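 Cells are plated, cultured 48 h, switched to serum-free induction medium, then dosed 48 h at eight concentrations (max 100 uM, 0.5% DMSO). RNA is isolated and UGT1A1 expression measured by qRT-PCR; changes versus DMSO are fitted in both directions.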

[14] = read-out: UDP glucuronosyltransferase (UGT1A6), UGT1A6 (gene 54578); assay: LTEA_HepaRG_UGT1A6: Life Technologies and Expression Analysis (LTEA) Assay for UDP glucuronosyltransferase (UGT1A6) using HepaRG (AID 2283539); details: mRNA level, 48 h; actives raise or lower the signal
How it was run: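 Expression was quantified by TaqMan qRT-PCR on Fluidigm arrays with ACTB/GAPDH/POLR2A normalization and bidirectional fitting against 0.5% DMSO. HepaRG cells (~100,000/well) were treated in duplicate for 48 h at eight half-log concentrations up to 100 uM in serum-free induction medium.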

[15] = read-out: X-box binding protein 1 (XBP1), XBP1 (gene 7494); assay: LTEA_HepaRG_XBP1: Life Technologies and Expression Analysis (LTEA) Assay for X-box binding protein 1 (XBP1) using HepaRG (AID 2283540); details: mRNA level, 48 h; actives raise or lower the signal
How it was run: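 XBP1 transcript by qRT-PCR (housekeeping-normalized: ACTB, GAPDH, POLR2A) after 48 h chemical treatment of HepaRG cells, 8-point half-log series topping at 100 uM, vehicle 0.5% DMSO. Gain and loss of signal fitted relative to DMSO.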

[16] = LTEA_HepaRG_LDH_cytotoxicity: Cytotoxicity Assessment in the Life Technologies and Expression Analysis (LTEA) Assay (AID 2283563; active = hit-call score of the fitted dose curve at least 0.9, where 1 is the maximum)
How it was run: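 LDH release into culture medium read after 48 h chemical treatment of HepaRG cells. Duplicate wells, eight-point half-log series topping at 100 uM, 0.5% DMSO vehicle and baseline.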

[17] = ATG_XTT_Cytotoxicity: Cytotoxicity Assessment in the Attagene TRANS-FACTORIAL HepG2 Assay (AID 2283584; active = hit-call score of the fitted dose curve at least 0.9, where 1 is the maximum)
How it was run: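 Viability endpoint from XTT after 24 h chemical exposure of reporter-transfected human HepG2 liver cells; signal loss fitted relative to DMSO negative control.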

[18] = TOX21_p53_BLA_p2_viability: Viability Assessment in the Tox21 HCT-116 p53 Agonism Beta-lactamase Assay, Phase 2 (AID 2283591; active = hit-call score of the fitted dose curve at least 0.9, where 1 is the maximum;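 also: compound exposure lasted 16 h at 37 °C; actives lower the ATP signal meaning cytotoxicity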)
How it was run: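 Cytotoxicity readout: CellTiter-Glo ATP luminescence, 30 min at room temperature, after the beta-lactamase read. Cells were HCT116 exposed 16 h at 37C to compounds pin-transferred at 217-fold dilution from DMSO stocks.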

[19] = target: Cellular tumor antigen p53 (Homo sapiens) (UniProt P04637); assay: TOX21_p53_BLA_p2_ratio: Tox21 HCT-116 p53 Agonism Beta-lactamase Assay, Ratio, Phase 2 (AID 2283592; active = hit-call score of the fitted dose curve at least 0.9, where 1 is the maximum)
Cellular tumor antigen p53 (Homo sapiens), sequence (P04637 whole entry, looked up): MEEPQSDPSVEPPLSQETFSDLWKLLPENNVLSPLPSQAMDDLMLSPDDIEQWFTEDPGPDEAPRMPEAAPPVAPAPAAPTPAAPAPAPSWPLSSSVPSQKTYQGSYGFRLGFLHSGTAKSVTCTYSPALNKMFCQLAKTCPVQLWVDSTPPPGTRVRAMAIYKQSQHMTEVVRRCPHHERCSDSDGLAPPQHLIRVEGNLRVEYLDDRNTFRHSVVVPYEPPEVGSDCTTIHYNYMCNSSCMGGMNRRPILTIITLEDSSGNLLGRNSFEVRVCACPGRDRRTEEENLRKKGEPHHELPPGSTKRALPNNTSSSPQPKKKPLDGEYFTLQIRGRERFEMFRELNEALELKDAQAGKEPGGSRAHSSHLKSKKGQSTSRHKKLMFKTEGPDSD
How it was run: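 Read-out is the blue/green (460/530 nm, 405 nm excitation) ratio after 2 h CCF4-AM loading, fitted as gain versus DMSO. Compounds, pinned at 217-fold dilution from DMSO stocks, stayed 16 h on HCT-116 beta-lactamase reporter cells seeded 5 h earlier.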

Measured: AC50

Nuclear factor erythroid 2-related factor 2 (Homo sapiens), sequence (Q16236 whole entry, looked up): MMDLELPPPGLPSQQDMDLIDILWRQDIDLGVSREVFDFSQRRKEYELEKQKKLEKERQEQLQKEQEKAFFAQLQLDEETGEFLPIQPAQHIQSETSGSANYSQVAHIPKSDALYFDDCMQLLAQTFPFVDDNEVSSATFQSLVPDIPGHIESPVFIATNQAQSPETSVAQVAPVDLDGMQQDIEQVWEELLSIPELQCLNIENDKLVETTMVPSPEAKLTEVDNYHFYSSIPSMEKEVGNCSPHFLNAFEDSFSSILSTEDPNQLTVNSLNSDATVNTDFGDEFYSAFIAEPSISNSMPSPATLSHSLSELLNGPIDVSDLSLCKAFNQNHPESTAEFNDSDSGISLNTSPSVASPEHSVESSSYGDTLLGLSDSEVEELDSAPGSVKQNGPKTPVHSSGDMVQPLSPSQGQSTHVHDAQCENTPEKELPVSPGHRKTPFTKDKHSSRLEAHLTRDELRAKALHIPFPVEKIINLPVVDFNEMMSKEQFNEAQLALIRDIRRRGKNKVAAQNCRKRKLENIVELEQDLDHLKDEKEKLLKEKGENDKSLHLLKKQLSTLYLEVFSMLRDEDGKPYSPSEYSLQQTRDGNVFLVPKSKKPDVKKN
Signal transducer and activator of transcription 3 (Homo sapiens), sequence (P40763 whole entry, looked up): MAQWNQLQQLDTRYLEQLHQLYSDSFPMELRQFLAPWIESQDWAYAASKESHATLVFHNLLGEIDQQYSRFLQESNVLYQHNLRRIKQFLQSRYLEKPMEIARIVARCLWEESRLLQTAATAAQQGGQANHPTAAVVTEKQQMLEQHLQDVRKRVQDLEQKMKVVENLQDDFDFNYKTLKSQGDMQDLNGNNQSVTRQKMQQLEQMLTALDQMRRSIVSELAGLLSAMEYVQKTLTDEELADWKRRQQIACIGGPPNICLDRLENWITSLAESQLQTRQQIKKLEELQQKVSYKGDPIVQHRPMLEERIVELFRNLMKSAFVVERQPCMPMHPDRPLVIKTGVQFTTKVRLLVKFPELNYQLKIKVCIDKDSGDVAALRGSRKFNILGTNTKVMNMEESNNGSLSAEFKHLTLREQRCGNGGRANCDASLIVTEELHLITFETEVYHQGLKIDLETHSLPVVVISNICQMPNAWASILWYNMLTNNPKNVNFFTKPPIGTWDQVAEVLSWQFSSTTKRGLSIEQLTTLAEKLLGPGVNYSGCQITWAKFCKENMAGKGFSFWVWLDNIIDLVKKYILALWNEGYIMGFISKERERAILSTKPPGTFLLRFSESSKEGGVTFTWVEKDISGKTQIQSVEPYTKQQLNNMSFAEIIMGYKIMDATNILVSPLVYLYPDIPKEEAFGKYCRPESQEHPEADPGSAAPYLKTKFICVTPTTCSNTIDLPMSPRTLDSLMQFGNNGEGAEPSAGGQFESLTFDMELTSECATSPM

CC/C(=C\C(=N/O)C(N)=O)C(C)[N+](=O)[O-] (stereo not drawn)
inactive: [1] | [2] | [3] | [4] | [5] | [6] | [7] | [8] | [9] | TIMP1, TIMP1 (gene 7076) | [10] | [11] | [12] | [13] | [14] | [15] | [16] | [17] | [18]

Cn1c(=O)c2c(ncn2C)n(C)c1=O
inactive: [1] | [2] | [3] | [4] | [5] | [6] | [7] | [8] | [9] | TIMP1, TIMP1 (gene 7076) | [10] | [11] | [12] | [13] | [14] | [15] | [16] | [17] | [18] | [19]

Cn1cnc([N+](=O)[O-])c1Sc1ncnc2nc[nH]c12
inactive: [2] | [3] | [4] | [5] | [7] | [8] | [10] | [12] | [15] | [16] | [17] | [18]
active: [1] 6.61 µM | [6] 1.62 µM | [9] 12.8 µM | [11] 10.7 µM | [13] 0.754 µM | [14] 3.9 µM | [19] 18.9 µM and 31.3 µM
